In all, about 290,000 compounds went through this assay and about 160 (0.055%) were called active. No stated cut-off is given here; in the data, active means inhibition above about 50%; inactive means the rest. What follows is part of a selection rich in actives, with near analogues and random picks from the rest.

The assay deals with Tyrosine-protein phosphatase non-receptor type 22 (Homo sapiens) (UniProt Q9Y2R2). The assay can be described thus: inhibitors of LYP phosphatase, biochemical, fluorescence intensity, uHTS (AID 1779).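 Further: plate controls were vehicle with enzyme for no effect and no enzyme for full effect.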 Conditions: recombinant LYP phosphatase, at 11.5 µM, hits give high values.
Tyrosine-protein phosphatase non-receptor type 22 (Homo sapiens), sequence (Q9Y2R2 whole entry, looked up): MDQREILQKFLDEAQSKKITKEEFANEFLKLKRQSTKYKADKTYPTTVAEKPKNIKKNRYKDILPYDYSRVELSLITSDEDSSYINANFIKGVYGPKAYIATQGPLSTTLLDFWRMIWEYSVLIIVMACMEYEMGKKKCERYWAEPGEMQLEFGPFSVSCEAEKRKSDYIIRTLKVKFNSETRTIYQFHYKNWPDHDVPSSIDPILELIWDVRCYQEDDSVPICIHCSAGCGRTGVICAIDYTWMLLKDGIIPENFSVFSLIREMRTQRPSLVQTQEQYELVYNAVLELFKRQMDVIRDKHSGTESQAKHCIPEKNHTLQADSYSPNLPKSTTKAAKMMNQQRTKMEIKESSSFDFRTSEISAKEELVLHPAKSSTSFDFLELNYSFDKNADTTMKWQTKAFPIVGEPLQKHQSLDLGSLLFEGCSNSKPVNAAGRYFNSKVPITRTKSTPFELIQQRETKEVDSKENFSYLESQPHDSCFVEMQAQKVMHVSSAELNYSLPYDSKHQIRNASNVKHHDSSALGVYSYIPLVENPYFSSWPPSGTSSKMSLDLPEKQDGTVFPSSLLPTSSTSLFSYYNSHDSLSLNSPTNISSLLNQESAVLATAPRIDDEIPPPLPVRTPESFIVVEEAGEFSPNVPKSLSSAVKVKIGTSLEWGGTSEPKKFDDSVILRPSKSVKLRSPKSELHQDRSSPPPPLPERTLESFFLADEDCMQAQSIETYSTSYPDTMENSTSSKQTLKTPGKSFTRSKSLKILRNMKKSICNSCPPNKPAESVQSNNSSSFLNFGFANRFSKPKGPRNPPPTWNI
With `CCOc1cc(N2CCOCC2)c(OCC)cc1NC(=O)c1c(-c2ccccc2Cl)noc1C`, the inhibition was 2.6% (inactive). In the case of `COc1cc(/C=C2\SC(=O)N(CC(=O)Nc3cccc(C)c3)C2=O)cc([N+](=O)[O-])c1O` it was 4.5% (inactive); in that of `COc1ccc(CCNC(=O)CCC(=O)N2CCN(S(=O)(=O)c3ccccc3)CC2)cc1OC`, -4.5% (inactive). In the case of `N#C/C(=C/c1ccc(OCc2ccc(C(=O)O)cc2)cc1)C(=O)Nc1ccccc1` it was -4.6% (inactive); in that of `C/C(=N\NC(=O)C(=O)Nc1cccc(Cl)c1C)c1ccncc1`, -8% (inactive). Take `CN(CC(=O)Nc1ccc(F)cc1)C(=O)CSc1nc2ncc(Cl)cc2[nH]1`: the inhibition is -4.4% (inactive).

Take `CC(C)c1c(O)c2c(n(-c3ccccc3)c1=O)CCCC2`: the inhibition is 1% (inactive). With `Cc1cc(NC(=O)Cn2c(=O)n(CCCCC(=O)NC3CCN(Cc4ccccc4)CC3)c(=O)c3ccccc32)n[nH]1`, the inhibition was 73.8% (active). `OCCC1CN(Cc2cccn2-c2ncccn2)CCN1C1CCCC1` (centres undefined): the inhibition was -9.8% (inactive). As for `COC(=O)C1=NN(C(=O)c2cccc(Cl)c2)C(O)(C(C)(C)C)C1` (centres undefined), the inhibition was 65.7% (active). Consider `CC(=O)NCCNC(=O)CNC(=O)c1ccc(Cl)cc1`, for which the inhibition was -1.1% (inactive). As to `Cc1nnc(C)n1/N=C/c1ccccc1`, the inhibition was -11% (inactive). As to `O=C(Nc1cc(Cl)cc(Cl)c1)C(NCC1CCCO1)c1ccccc1` (centres undefined), the inhibition is 0% (inactive). Consider `CCOC(=O)c1cc(-c2cc(OC)c(OC)c(OC)c2)nc2c1c(=O)[nH]c(=O)n2Cc1ccccc1`, for which the inhibition was -8.7% (inactive). As for `CCN(CCCNC(=O)C1CCN(S(=O)(=O)c2cccc3nonc23)CC1)Cc1ccccc1`, the inhibition was -4.7% (inactive). In the case of `Cc1cc([N+](=O)[O-])ccc1N1C(=O)c2ccc(C(=O)Nc3ccccc3C(=O)O)cc2C1=O` it was -5.4% (inactive); in that of `Cc1[nH]c2ccccc2c1N=Nc1c(C)n(C)n(-c2ccccc2)c1=O`, 94.5% (active). In the case of `COCCn1c(=N)c(S(=O)(=O)c2ccc(F)cc2)cc2c(=O)n3ccccc3nc21`, the inhibition is -34.1% (inactive).

Turning to `Nc1ccc2nc3c(=O)n(C4CCCCC4)c(=O)[nH]c3nc2c1`, the inhibition is 4.7% (inactive). With `Cc1nnc(SCC(=O)NC(=O)Nc2ccc3c(c2)OCCO3)n1N`, the inhibition was -13% (inactive).

Regarding `COc1ccc(C(=O)Nc2ccc(Cl)cc2C(=O)NCc2ccco2)cc1OC`, the inhibition was 0.7% (inactive).

Turning to `N#C/C(=C\c1ccc(OCc2ccccc2)cc1)C(=O)Nc1ccc(C(=O)O)cc1`, the inhibition was 3% (inactive). On to `COc1cc(/C=N/NC(=O)c2cc(-c3ccccc3OC(C)C)nc3ccccc23)ccc1O`, for which the inhibition is 4.4% (inactive). As for `CC1Cc2ccccc2N1CC(=O)Nc1ccc(S(N)(=O)=O)cc1` (centres undefined), the figure is -7.9% (inactive); as for `c1cc(-n2nnc3cnccc32)ccn1`, -4.3% (inactive). On to `CN(C)CCCNc1nc(-c2ccccc2)nc2ccccc12`, for which the inhibition is -1.4% (inactive). On to `CCC(=O)NC(=S)Nc1ccc(NC(=O)COc2ccccc2)cc1`, for which the inhibition was -2.2% (inactive). With `Cc1ccc(/C(O)=C2/C(=O)C(=O)N(CCN3CCOCC3)C2c2cccnc2)cc1` (centres undefined), the inhibition was -3.8% (inactive).

As to `COc1cccc(-n2c(=O)c3sccc3n(CC(=O)NCC3CCCO3)c2=O)c1` (centres undefined), the inhibition was -10.8% (inactive). As to `COc1ccc(N2C(=O)CC(NC34CC5CC(CC(C5)C3)C4)C2=O)c(OC)c1` (centres undefined), the inhibition is -6.7% (inactive). As for `O=C(Nc1ccc2c(c1)OCO2)c1ccccc1SCC(=O)N1CCCC1`, the inhibition is 0.1% (inactive). Turning to `NC(=O)c1nc(-c2cccs2)nc2c1[nH]c(=O)n2-c1ccc(F)cc1`, the inhibition is -3.8% (inactive). Consider `N/C(=N\N=C\c1ccc2c(c1)OCO2)SC1CC(=O)N(c2ccc(C(=O)O)cc2)C1=O` (centres undefined), for which the inhibition is 70% (active).

With `CC12CCC(=O)N1c1ccccc1C(=O)N2c1ccccc1` (centres undefined), the inhibition was 66.6% (active).

For `CCc1ccc(NC(=O)CS(=O)CC(=O)NCC2OCCc3ccccc32)cc1` (centres undefined), the inhibition is -6.3% (inactive). As for `CCOc1ccc(C(=O)Nc2ccc(Cl)cn2)cc1Cl`, the inhibition is 80.4% (active). In the case of `CO/C([O-])=N/c1c[n+](-c2ccc(Cl)cc2)no1` it was -3.1% (inactive); in that of `COCCn1c(=N)c(S(=O)(=O)c2ccc(Br)cc2)cc2c(=O)n3ccccc3nc21`, 67.5% (active); in that of `COc1ccc(OC)c2c1nc1n2CCS1`, -2.7% (inactive).

For the compound `COCCN(C(=O)COC(=O)c1cccc2ccccc12)c1c(N)n(Cc2ccccc2)c(=O)[nH]c1=O`, the inhibition was -10.3% (inactive). As for `O=C(O)C1CCC(N2C(=O)c3c(Cl)c(Cl)c(Cl)c(Cl)c3C2=O)CC1` (centres undefined), the inhibition is 94.2% (active). For the compound `O=C(CN1C(=O)NC2(CCc3ccccc3C2)C1=O)Nc1ccc(F)cc1` (centres undefined), the inhibition was 2% (inactive). Turning to `COCCn1c(=O)c2cc3c(=O)n(CCOC)c(=O)c3cc2c1=O`, the inhibition was -8.5% (inactive).

`Cc1ccc2c(C)c(C(=O)NCC(C)(C)N3CCOCC3)oc2c1C`: the inhibition is -8.2% (inactive). As for `CCOc1ccc(C2C(C#N)=C(N)Oc3cc(C)n(CCN(C)C)c(=O)c32)cc1OCC` (centres undefined), the inhibition is -1.7% (inactive).

`COCCNC(=O)C(c1ccco1)N(Cc1ccc(OC)cc1)C(=O)Cn1nnc2ccccc21` (centres undefined): the inhibition is 10.9% (inactive). Turning to `C=CCN(CC=C)C(=S)NC(=O)/C=C/c1ccc(OC)cc1`, the inhibition is 8.3% (inactive). Regarding `COc1cc(/C=C2\SC(=O)N(Cc3ccc(Cl)cc3)C2=O)cc([N+](=O)[O-])c1O`, the inhibition was 33% (inactive).

As to `O=C(N/N=C/c1ccccn1)c1ccccc1`, the inhibition is 2.8% (inactive). As for `CCN(CC(=O)N1CCOCC1)S(=O)(=O)c1ccc2ccccc2c1`, the figure is -8.1% (inactive). Consider `CC(=O)NCCc1cc2ccc(C)c(C)c2[nH]c1=O`, for which the inhibition was 0.4% (inactive).

Regarding `COCC(=O)N(Cc1cc2ccc(C)cc2[nH]c1=O)c1cccc(C)c1`, the inhibition is -1% (inactive).

In the case of `Cc1cc(C)cc(OCC(=O)N/N=C\c2cn(C)nc2C)c1`, the inhibition was 76.1% (active). Consider `COc1ccc(CNC(=O)c2cc(-c3cc(C)cc(C)c3O)n[nH]2)cc1`, for which the inhibition is 4% (inactive). For `c1ccc2c(CN3CCOCC3)csc2c1`, the inhibition was -4.5% (inactive). Turning to `COc1cccc(CNC(=O)c2csc3c2CCCC3)c1`, the inhibition was -8.1% (inactive). As to `COc1ccc(N(CC(=O)NC(C)C)C(=O)CCC(=O)Nc2ccccn2)cc1`, the inhibition was 67.8% (active).

Consider `O=[N+]([O-])c1cc(Cl)cc(/C=N/n2cnnc2)c1O`, for which the inhibition was 3.8% (inactive). As for `O=C(c1cc2cc(Cl)ccc2[nH]1)N1CCN(C(=O)c2ccco2)CC1`, the figure is -9.3% (inactive).

These data come from PubChem BioAssay AID1779 (Sanford-Burnham Center for Chemical Genomics, 2009).
